MITF inh – MITF inhibitors, primary screen, biochemical, AlphaScreen, human | Microphthalmia-associated transcription factor (Homo sapiens), O75030 | AlphaScreen MITF homodimerization, bead proximity signal | inhibition, % at 2.6 µM | actives 0.91% (n = 650,000) | AID 1259374, 2018; in the data active means inhibition above about 50%;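 further: 0% = vehicle wells with protein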
Target sequence (O75030 whole entry, looked up): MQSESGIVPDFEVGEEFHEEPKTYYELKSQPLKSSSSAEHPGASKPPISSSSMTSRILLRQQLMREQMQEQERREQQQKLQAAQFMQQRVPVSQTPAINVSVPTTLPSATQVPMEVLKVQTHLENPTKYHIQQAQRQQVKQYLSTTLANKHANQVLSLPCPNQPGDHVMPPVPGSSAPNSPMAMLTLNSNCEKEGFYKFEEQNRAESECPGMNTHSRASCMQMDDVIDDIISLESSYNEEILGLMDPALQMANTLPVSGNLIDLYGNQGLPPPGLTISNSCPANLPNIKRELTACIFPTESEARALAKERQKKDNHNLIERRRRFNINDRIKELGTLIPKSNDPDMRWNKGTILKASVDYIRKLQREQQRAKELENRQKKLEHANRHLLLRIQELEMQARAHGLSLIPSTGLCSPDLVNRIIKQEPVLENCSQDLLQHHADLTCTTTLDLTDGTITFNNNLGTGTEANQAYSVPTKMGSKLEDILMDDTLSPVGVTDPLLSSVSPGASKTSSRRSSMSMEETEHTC
GPR151 ag – activators of human GPR151, primary screen, cell-based, PathHunter beta-arrestin, luminescence | actives 1% (n = 650,000) | AID 1508602, 2020 | activation, % at 11.2 µM | PathHunter beta-arrestin GPR151 cells; in the data active means activation above about 4.9%;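 further: 0% = median of compound wells and 100% = cells with positive control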
FBW7 activator – FBW7 E3 ligase activators, primary screen, biochemical, AlphaScreen, human. F-box/WD repeat-containing protein 7 (Homo sapiens), Q969H0. AlphaScreen FBW7–phospho-cyclin E peptide binding, activator screen. normalized activity (activation), % at 26.1 µM. actives 0.13% (n = 650,000). AID 1259310, 2017; in the data active means normalized activity above about 1.9%;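 further: purified mutant Fbw7 with reduced substrate affinity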
TEAD-YAP block – TEAD-YAP interaction inhibition, primary screen, TEAD-YAP interaction inhibitor project, luminescence, HEK-TIYL cells; TEAD-Gal4/YAP UAS-luciferase luminescence; inhibition, % at 9.12 µM; actives 1.4% (n = 640,000); AID 1259422, 2018; in the data active means inhibition above about 32%;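 further: 0% = median of test compound wells and 100% = reference inhibitor wells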
MITF inh conf – MITF inhibitors, retest of hits, confirmation, biochemical, AlphaScreen, triplicate. shares compounds with MITF inh. AlphaScreen MITF homodimerization, biotin/His-MITF beads. inhibition, % at 2.6 µM. actives 16% (n = 4,700);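 active means inhibition above a cutoff derived from the DMSO control wells, cut at about 28% in these data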;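 further: 0% = MITF dimer wells with DMSO only; inhibitors lower the bead chemiluminescence by keeping MITF from dimerizing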
AS interf DR – AlphaScreen optical interference compounds, dose response, counter-screen, biochemical, HTS. shares compounds with MITF inh. AlphaScreen optical interference counterscreen, cell-free. IC50, µM. actives 6% (n = 480). AID 1259373, 2018; call rule not given here
AlphaScreen intf2 – AlphaScreen optical interference compounds, counter-screen for MITF inhibitor project, biochemical, triplicate; AID 1259376, 2018; actives 7.6% (n = 4,700); shares compounds with MITF inh; LysRS AlphaScreen counterscreen, signal interference; inhibition, % at 2.6 µM;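 active means inhibition above a cutoff derived from the DMSO control wells, cut at about 30% in these data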
The depositor's hits bear a star; . = not tested or not shown. Most compounds without a hit are left out; they make up all but 3.5% or so of the library.

SMILES | MITF inh | GPR151 ag | FBW7 activator | TEAD-YAP block | MITF inh conf | AlphaScreen intf2 | others
CCOc1cc(/C=N/NC(=O)c2cc(C(C)C)[nH]n2)ccc1O | 6.5 | -1.3 | 0.1 | 6.2 | . | .
O=C(Nc1ccc(-c2csc(NC(=O)c3ccccc3)n2)cc1)c1ccc(Cl)cc1 | 16.1 | 0.1 | 0.3 | -6.6 | . | .
O=C(c1ccccc1F)N1CCN(c2ccc(-c3ccccn3)nn2)CC1 | 118.8* | -0.4 | -1.5 | -23.2 | 109.9* | 100.6*
CC(C)Oc1ccccc1OCCN(C)C | 75.3* | 0.4 | -0.3 | 5.2 | 7.1 | 14.6
Cc1ccc(-n2c(-c3ccccc3F)nc3c(cnn3-c3ccccc3)c2=O)cc1 | 5.2 | -0.9 | -0.1 | 3.0 | . | .
CC(O)CNc1nc2c(c(=O)n(Cc3ccccc3F)c(=O)n2C)n1C (stereo not given) | 60.8* | 0.2 | 0.1 | 0.3 | 6.1 | 10.9
Cc1ccc(Nc2nc(=O)[nH]nc2C)cc1C | 5.0 | 0.9 | -0.1 | -4.7 | . | .
O=C(c1ccccc1)N1CCC(N2CCN(c3ccccc3)CC2)CC1 | 79.4* | 0.2 | 0.1 | 3.2 | -1.0 | -0.9
CSc1ccc(CN2CCN(S(=O)(=O)Cc3ccccc3)CC2)cc1 | 72.1* | 0.2 | -0.2 | 13.6 | 10.0 | 13.1
CNC(=O)C(=O)c1c(C)n(C)c2ccccc12 | -1.1 | -0.2 | 0.0 | 6.3 | . | .
Cc1c(C(=O)Nc2ccc(Oc3ccccc3)cc2)sc2ncn(CC(=O)N3CC(C)CC(C)C3)c(=O)c12 (stereo not given) | 4.1 | 3.4 | 0.0 | 4.7 | . | .
CC1CCN(Cc2c(F)cccc2F)CC1 | 62.7* | 3.7 | 0.1 | -10.8 | -2.8 | 1.7
CCC(C)NCCOCCOc1ccc(I)cc1 (stereo not given) | 54.7* | 0.2 | 0.0 | -5.9 | 2.4 | 13.6
O=C(O)c1cc(N2C(=O)C3CCCCC3C2=O)ccc1N1CCOCC1 (stereo not given) | -8.4 | 0.9 | 0.0 | 5.6 | . | .
COc1cc(/C=C2\N=C(c3ccccc3F)OC2=O)cc(OC)c1OC | 6.0 | -1.1 | 0.4 | 4.1 | . | .
COC(=O)Nc1c(Cl)nsc1S(=O)(=O)Cc1ccccc1 | -0.8 | 1.2 | -0.1 | 14.1 | . | .
O=C(Nc1nc2ccc3ccccc3c2s1)c1ccc(Br)cc1 | -11.8 | -0.4 | 0.1 | 2.2 | . | .
COc1cccc(C(=O)N2CCN(Cc3ccc(OC)c(OC)c3)CC2)c1 | 60.9* | 1.3 | 0.1 | 3.3 | -2.3 | -4.1
COc1ccc(S(=O)(=O)N2CCN(Cc3ccncc3)CC2)cc1 | 68.6* | -1.2 | -0.1 | -3.2 | -2.4 | 0.5
CCCCCCCCCCCCCCCC(=O)OC[C@H](O)[C@H]1OC(=O)C(=O)C1O (stereo not given in full) | 80.8* | -1.7 | 0.1 | 23.7 | 41.6* | -12.5 | AS interf DR=>6.48
O=C(O)c1cc2ncc(-c3n[nH]c(-c4cnc5cc(C(=O)O)nn5c4)c3[N+](=O)[O-])cn2n1 | 68.4* | 0.9 | -0.9 | -9.3 | 57.7* | -15.1 | AS interf DR=>6.48
CC(=O)c1ccc(NC(=O)c2ccccc2NS(=O)(=O)c2ccc(C)cc2)cc1 | -1.2 | 1.6 | -0.1 | 14.4 | . | .
O=C(CN1Cc2ccccc2OC(c2ccccc2F)C1)NCC1CCS(=O)(=O)C1 (stereo not given) | 61.5* | -0.4 | 0.0 | 5.3 | 1.9 | 2.2
O=[N+]([O-])c1ccccc1CN1CCN(C2CCN(Cc3ccccc3)CC2)CC1 | 87.6* | -1.6 | 0.0 | 3.0 | 2.0 | 12.6
O=C(CNCCN1CCOCC1)NCc1ccc2c(c1)OCO2 | 84.5* | 0.5 | 0.0 | 7.1 | 18.9 | 13.6
SMILES | MITF inh | GPR151 ag | FBW7 activator | TEAD-YAP block | MITF inh conf | AlphaScreen intf2 | others
COc1ccc(CN2CCN(S(C)(=O)=O)CC2)cc1Br | 69.8* | -0.3 | 0.0 | 9.8 | 4.6 | 16.2
CCCn1cc(NC(=O)c2cc(-c3ccccc3N)no2)cn1 | 73.2* | 1.2 | 0.0 | -17.5 | -17.4 | -1.0
O=C(C1CC1)N1CCN(c2ccc(-c3ccccn3)nn2)CC1 | 121.8* | -5.7 | -1.5 | -14.9 | 111.9* | 100.6*
CCN1CCCC1CNCc1csc(-c2ccc(Cl)cc2)n1 (stereo not given) | 57.0* | 0.2 | -0.1 | -9.6 | -2.0 | 5.0
COc1ccc(C(=O)CNCC2CCCO2)cc1OC (stereo not given) | 68.8* | 0.3 | -0.2 | 1.6 | -14.4 | 1.1
CCN(CC)CCN1CCN(c2ccnc3c(-c4ccco4)cnn23)CC1 | 54.9* | 1.5 | -1.7 | -14.5 | 8.0 | 13.2
CCOC(=O)CN1C(c2ccc(OC)cc2)Nc2ccc(Br)cc2C1c1ccccc1 (stereo not given) | -4.0 | -0.1 | -0.1 | -6.7 | . | .
